# Values joined by “and” are separate entries in the source; they are usually repeats but may differ in a detail not shown here. Identical values can stand only once. Records with an inconclusive call do not appear. Unmarked numbers belong to inactive results. Active and inactive are the calls of the source. Calls follow the shape of the dose curve; as a rule, active = well fitted curve in either direction with a large enough effect (not every such curve was filed as active); inconclusive = small, poorly fitted or top-dose-only effect, or another doubt; inactive = flat fitted curve, though single readings scatter.
# Test: NFAT Signaling Pathway (AID 444);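 also: carbachol stimulus at about its EC50 of 1 µM final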
# Conditions: Jurkat NFAT-bla M1, carbachol, beta-lactamase ratio, 5 h; at 17.2 µM (top of the series)
# How it was run: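 Jurkat cells carrying an NFAT-driven β-lactamase reporter and co-transfected muscarinic M1 receptor were treated with compound plus carbachol (1 uM final, an EC50 level) for 5 h at 37 °C. CCF4 loading followed for 1 h at RT; 460/530 nm ratio gave %activity.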
# % is scaled to controls: 0 for no effect and ±100 for the full control effect.
row,Structure (SMILES),"activity change, negative = inhibition"
1,C[C@]12C[C@H](O)[C@H]3[C@@H](CCC4=CC(=O)CC[C@@]43C)[C@@H]1CC[C@@H]2C(=O)CO,2.08%
2,COC(=O)C1=C(C)NC(C)=C(C(=O)OC)C1c1ccccc1[N+](=O)[O-],-7.96%
3,Nc1ccc(S(=O)(=O)Nc2nccs2)cc1,2.2%
4,c1ccc2c(CC3=NCCN3)cccc2c1,-19.1%
5,COc1ccc(Cl)cc1C(=O)NCCc1ccc(S(=O)(=O)NC(=O)NC2CCCCC2)cc1,-3.12% and -29.5%
6,Cc1c(Cl)cccc1Nc1ccccc1C(=O)O,-35.5%
7,CCN(CC)CCNC(=O)c1cc(Cl)c(N)cc1OC,-0.325% and -6.2%
8,CC1(C)OC(=O)NC1=O,-1.86%
9,CC(C)NC[C@H](O)c1ccc(O)c(O)c1,-6.44% and -3.44%
10,Nc1ccc(S(=O)(=O)Nc2ccc(Cl)nn2)cc1,9.43%
11,CCCCN1CCCC[C@H]1C(=O)Nc1c(C)cccc1C,3.05%
12,NS(=O)(=O)c1cc2c(cc1Cl)NC(CSCc1ccccc1)=NS2(=O)=O,-9.25% and 1.09%
13,CCn1cc(C(=O)O)c(=O)c2cnc(N3CCNCC3)nc21,-4.81%
14,C#CCN(C)Cc1ccccc1,4.68% and -0.725%
15,CCOc1ccc2ccccc2c1C(=O)N[C@@H]1C(=O)N2[C@@H]1SC(C)(C)[C@@H]2C(=O)O,1.54%
16,CNCCCC1c2ccccc2C=Cc2ccccc21,-94% (active)
17,Cc1cc2c(cc1S(N)(=O)=O)S(=O)(=O)CCC2,1.69%
18,CCCCOC(=O)c1ccc(O)cc1,-15%
19,Nc1ccc(S(=O)(=O)NC(=O)c2ccccc2)cc1,7.31% and -26.1%
20,CCC(=O)c1ccc(O)cc1,-1.37%
21,Cc1cc(CC(=O)O)n(C)c1C(=O)c1ccc(Cl)cc1,1.18%
22,CCN(CC)CCOC(=O)C1(C2CCCCC2)CCCCC1,-68.8% (active)

# Same assay, conditions: Jurkat NFAT-bla M1, carbachol, beta-lactamase ratio, 5 h; at 38 µM (top of the series)
row,Structure (SMILES),"activity change, negative = inhibition"
1,CCCn1cnc2c1c(=O)n(CCCCC(C)=O)c(=O)n2C,9.62%
2,COc1ccc(Cl)cc1C(=O)NCCc1ccc(S(=O)(=O)NC(=O)NC2CCCCC2)cc1,0.0491%
3,CC1=C(CC(=O)O)c2cc(F)ccc2/C1=C\c1ccc(S(C)(=O)=O)cc1,13.8%
4,Cc1cc(N)c2ccccc2[n+]1CCCCCCCCCC[n+]1c(C)cc(N)c2ccccc21,-78.7% (active)
5,CCN(CC)CCNC(=O)c1cc(Cl)c(N)cc1OC,4.1%
6,C#CCN(C)Cc1ccccc1,4.11%
7,CC(C)C(=O)c1c(C(C)C)nn2ccccc12,-1.94%
8,N=c1c[n+](N2CCOCC2)[n-]o1,3.52%
9,Nc1cc(=O)[nH]c(N)n1,-0.946%
10,CC1=C(CC(=O)O)c2cc(F)ccc2/C1=C\c1ccc(S(C)=O)cc1 (stereo unspecified),2.92%
11,C=Cc1c(C)c2cc3[nH]c(cc4nc(cc5nc(cc1[nH]2)C(C)=C5CCC(=O)O)C(CCC(=O)O)=C4C)c(C)c3C=C,10.7%
12,NC(N)=NCCC[C@H](N)C(=O)O,-0.248%
13,CCN(CC)CCOC(=O)C1(C2CCCCC2)CCCCC1,-63.7% (active)
14,NC1CCN(c2cccc(Cl)n2)CC1,-6.65%

# Test: Stat Signaling Pathway (AID 446);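 also: ME-180 cervical cancer cells given 40 pM IL-6 alongside compound; SIE-controlled beta-lactamase reporter measured as 460/530 nm FRET emission ratio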
# Conditions: ME-180 SIE beta-lactamase reporter, IL-6 stimulated, 5 h; at 17.2 µM (top of the series)
# How it was run: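 Screening format detects activators and inhibitors alike: ME-180 SIE-bla cells stimulated at 40 pM IL-6 for 5 hrs with compound, then dual-emission beta-lactamase read at 405 nm excitation.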
row,Structure (SMILES),"activity, negative = inhibition"
1,C[C@]12C[C@H](O)[C@H]3[C@@H](CCC4=CC(=O)CC[C@@]43C)[C@@H]1CC[C@@H]2C(=O)CO,3.29%
2,COC(=O)C1=C(C)NC(C)=C(C(=O)OC)C1c1ccccc1[N+](=O)[O-],-12.5% and -20.9%
3,Nc1ccc(S(=O)(=O)Nc2nccs2)cc1,-1.46%
4,c1ccc2c(CC3=NCCN3)cccc2c1,6.58% and 9.6%
5,COc1ccc(Cl)cc1C(=O)NCCc1ccc(S(=O)(=O)NC(=O)NC2CCCCC2)cc1,-3.96% and -3.07%
6,Cc1c(Cl)cccc1Nc1ccccc1C(=O)O,-15.1% and -25.4%
7,Cc1cc(N)c2ccccc2[n+]1CCCCCCCCCC[n+]1c(C)cc(N)c2ccccc21,-1.05%
8,CCN(CC)CCNC(=O)c1cc(Cl)c(N)cc1OC,16.4% and -2.07%
9,c1ccc(CN(CC2=NCCN2)c2ccccc2)cc1,-2.58% and 2.91% and -16.4%
10,CC1(C)OC(=O)NC1=O,1.25%
11,CC(C)NC[C@H](O)c1ccc(O)c(O)c1,-5.65% and -7.18%
12,Nc1ccc(S(=O)(=O)Nc2ccc(Cl)nn2)cc1,-3.21%
13,CCCCN1CCCC[C@H]1C(=O)Nc1c(C)cccc1C,1.67%
14,NS(=O)(=O)c1cc2c(cc1Cl)NC(CSCc1ccccc1)=NS2(=O)=O,-11% and 0.218%
15,CCn1cc(C(=O)O)c(=O)c2cnc(N3CCNCC3)nc21,3.23% and 2.72%
16,C#CCN(C)Cc1ccccc1,8.61% and -2.46%
17,CCCCN(CCCC)CCCOC(=O)c1ccc(N)cc1,-8.33% and 3.52%
18,COc1ccc2c(c1)C(=O)N(CCc1ccc(S(=O)(=O)NC(=O)NC3CCCCC3)cc1)C(=O)C2(C)C,-7.41%
19,CCOc1ccc2ccccc2c1C(=O)N[C@@H]1C(=O)N2[C@@H]1SC(C)(C)[C@@H]2C(=O)O,2.51%
20,CNCCCC1c2ccccc2C=Cc2ccccc21,-10.4% and -15.8%
21,N=c1c[n+](N2CCOCC2)[n-]o1,4.68%
22,Cc1cc2c(cc1S(N)(=O)=O)S(=O)(=O)CCC2,-10.1%
23,CCCCOC(=O)c1ccc(O)cc1,-9.98%
24,Nc1ccc(S(=O)(=O)NC(=O)c2ccccc2)cc1,-0.201% and -5.16%
25,CCC(=O)c1ccc(O)cc1,-0.905%
26,CC1=C(CC(=O)O)c2cc(F)ccc2/C1=C\c1ccc(S(C)=O)cc1 (stereo unspecified),0.939%
27,OCCN1CCN(CCCN2c3ccccc3Sc3ccc(Cl)cc32)CC1,-2.44% and -12%
28,Cc1cc(CC(=O)O)n(C)c1C(=O)c1ccc(Cl)cc1,8.99%
29,CCN(CC)CCOC(=O)C1(C2CCCCC2)CCCCC1,0.488% and 9.07%
30,CC(=O)c1ccc2c(c1)N(CCCN(C)C)c1ccccc1S2,-0.766%

# From PubChem BioAssay (NCATS)
